Screening results deposited in PubChem by The Scripps Research Institute Molecular Screening Center.
In the library only some 2.9% were active in any assay of this set; here they are far more common.
PAFAH2 FP inh: PAFAH2 (human) inhibition; 0.99% of 340,000 active; recombinant PAFAH2, FP-rhodamine activity probe, fluorescence polarization; Q99487; AID 492956; inhibition, % at 3.39 µM;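 active = inhibition above the mean over all tested compounds plus 3 SD, cut at about 30% in these data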;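 note: inhibitors block probe labeling of enzyme so polarization drops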
EBNA-1 inh: blocks EBNA-1 binding to DNA. AID 1950. 0.34% of 300,000 active. inhibition, % at 14.8 µM. EBNA-1 DNA binding, fluorescence polarization; in the data active = inhibition above about 28%
ZTA counter: counter-screen for EBNA-1 inhibitors: inhibitors of Epstein-Barr virus ZTA; P03206; ZTA-DNA binding, fluorescence polarization; inhibition, % at 11 µM; 0.15% of 320,000 active; in the data active = inhibition above about 33%
rCAG RNA binder: molecules binding r(CAG) RNA repeats; AID 651821; r(CAG) RNA repeat, TO-PRO-1 dye displacement fluorescence; 1.3% of 370,000 active; inhibition, % at 3 µM;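 active = inhibition above the plate cutoff, the mean of all test compounds on that plate plus 3 SD, cut at about 35% in these data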;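 note: higher means more dye released from RNA so lower well fluorescence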
PAFAH1B3 inh: inhibitors of human PAFAH1B3; 0.28% of 340,000 active; inhibition, % at 3.39 µM; recombinant PAFAH1B3, FP-rhodamine probe, fluorescence polarization;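 active = inhibition above the screen-wide average of all tested compounds plus 3 SD, cut at about 25% in these data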
Target sequence (Q15102 whole entry, looked up): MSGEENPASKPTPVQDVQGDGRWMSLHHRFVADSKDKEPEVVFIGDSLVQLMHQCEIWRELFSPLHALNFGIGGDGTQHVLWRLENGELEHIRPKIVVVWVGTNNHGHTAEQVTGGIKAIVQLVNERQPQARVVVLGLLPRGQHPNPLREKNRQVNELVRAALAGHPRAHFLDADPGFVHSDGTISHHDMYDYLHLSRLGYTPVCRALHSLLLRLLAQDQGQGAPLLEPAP
PAFAH1B2 inh: PAFAH1B2 (human) inhibition. inhibition, % at 3.39 µM. 1.2% of 340,000 active. AID 492953. recombinant PAFAH1B2, FP-rhodamine activity probe, fluorescence polarization;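 active = inhibition above the mean of all tested compounds plus 3 SD, cut at about 24% in these data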
Target sequence (P68402 whole entry, looked up): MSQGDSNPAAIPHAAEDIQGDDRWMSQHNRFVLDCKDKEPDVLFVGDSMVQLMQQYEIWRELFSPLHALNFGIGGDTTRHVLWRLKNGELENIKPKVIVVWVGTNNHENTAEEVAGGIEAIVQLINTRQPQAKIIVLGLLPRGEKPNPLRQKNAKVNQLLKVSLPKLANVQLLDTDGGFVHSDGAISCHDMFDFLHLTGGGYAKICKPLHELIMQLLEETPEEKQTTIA
Hits are given with their value; i = inactive; nt = no result given.

SMILES | PAFAH2 FP inh | EBNA-1 inh | ZTA counter | rCAG RNA binder | PAFAH1B3 inh | PAFAH1B2 inh
COC(=O)[C@H](Cc1ccccc1)NC(=O)O[C@@H]1C(=O)c2cc(OC)ccc2O[C@H]1c1ccc(OC)c(Br)c1 | nt | i | i | nt | nt | nt
COC(=O)c1cc(C)nc2c1C(=O)C(=O)C=C2N1CCOCC1 | 55.6 | i | 57.1 | i | 73.0 | 28.3
CC(C)CN1C(=O)C[C@]2(C(=O)N(C)c3ccc(NS(=O)(=O)c4ccc(F)cc4)cc32)C1c1ccccc1 (stereo partly specified) | nt | nt | nt | i | nt | nt
O=S(=O)(O)c1cc(O)c2ccc(Nc3ccccc3)cc2c1 | 65.8 | nt | nt | 65.0 | 42.5 | i
COc1ccc(S(=O)(=O)N2c3ccc(F)cc3CCC2C)cc1 (stereo unspecified) | i | i | i | i | i | 26.9
CCOc1ccccc1CNc1ccc(O)cc1 | 34.6 | nt | nt | i | 25.7 | i
COc1cccc2c1C1(O)C2CCCCCCCCCC12OCCCO2 (stereo unspecified) | i | nt | nt | i | i | 25.3
CC(C)NC(=O)Nc1nnc([C@H]2C[C@H](O)[C@@H](CO)O2)s1 | nt | nt | nt | i | nt | nt
C[C@@H]1NC(=O)[C@H]2C[C@@]3(c4ccccc4)c4ccccc4N[C@H]3N2C1=O | nt | nt | nt | i | nt | nt
S=c1[nH]nc(CCSCc2ccccc2)n1-c1ccccc1 | i | i | i | i | i | 27.6
COc1ccc(-c2c(Cc3ccccc3)nc(NC(=O)c3ccccc3)n2Cc2ccc(OC)cc2OC)cc1 | nt | nt | nt | i | nt | nt
CCC(C)NC(=O)COc1ccc(OCc2ccccc2)cc1 (stereo unspecified) | i | i | i | i | i | 26.5
Cn1c(=O)c(N)c2c3c(c(Br)ccc31)C(=O)c1ccccc1-2 | 40.0 | i | i | i | 38.3 | 28.7
CC(NC(=O)CSc1n[nH]c(=O)[nH]c1=O)C1CC2CCC1C2 (stereo unspecified) | i | i | i | i | i | 27
CCOC(=O)c1c(N)sc(N)c1C(=O)OCC | i | i | i | i | i | i
CCc1ccc(S(=O)(=O)/N=C2\C=C(Nc3ccc(O)cc3)C(=O)c3ccccc32)cc1 | 37 | i | i | nt | 66 | 31
COc1ccc(CCC(=O)OCc2csc(CC(=O)Nc3ccc(C)cc3)n2)cc1OC | 39.2 | nt | nt | i | i | i
O=C1CCCc2c1cc(-c1ccccc1)n2-c1ccccc1 | i | i | i | i | i | 24.5
COCCCNC(=O)C[C@@H]1C[C@@]2(C(=O)OC)CC(C)(C)CC=C2N(Cc2ccccc2)C1=O | nt | nt | nt | i | nt | nt
COc1cccc(CN(C)C(=O)c2ccccc2Sc2ccccc2C#N)c1OC | i | nt | nt | i | i | i
COc1ccc(/C=C/C(=O)NC(=S)Nc2ccc(S(=O)(=O)Nc3cc(OC)ncn3)cc2)cc1 | nt | nt | nt | i | nt | nt
CCC(=O)Nc1nnc(SCC(=O)N2c3ccccc3CC2C)s1 (stereo unspecified) | i | i | i | i | i | i
CCCC(=O)OC[C@H]1CN(C2CCCC2)S(=O)(=O)c2c(Oc3ccccc3)cccc2O1 | nt | nt | nt | i | nt | nt
CN(C)c1ccc(C(=O)OCC(=O)NC2CCCCC2)cc1 | 97 | i | i | i | i | i
c1ccc(C2Nc3cccc4cccc(c34)N2)cc1 | i | i | i | i | i | i
SMILES | PAFAH2 FP inh | EBNA-1 inh | ZTA counter | rCAG RNA binder | PAFAH1B3 inh | PAFAH1B2 inh
COc1ccc(S(=O)(=O)N2CCN(CC(=O)Nc3cc(Cl)ccc3Cl)CC2)cc1 | i | nt | i | i | i | i
CCN(/N=C/C=C/c1ccccc1)c1cc(=O)n(C)c(=O)[nH]1 | i | i | i | i | i | i
CCNc1ccccc(-c2ccc3ccccc3n2)c1=O | i | i | i | i | i | i
COC(=O)[C@]12C[C@H](CC(=O)NCc3cccc(C(F)(F)F)c3)C(=O)N(Cc3cccc4ccccc34)C1=C[C@H](C(C)C)O[C@@H]2C1CC1 | nt | nt | nt | i | nt | nt
O=C(Cn1cc(SCc2ccc(Cl)cc2)c2ccccc21)N1CCOCC1 | i | i | i | i | i | 25
O=C1C(Nc2ccc(O)cc2)=C/C(=N/S(=O)(=O)c2cccs2)c2ccccc21 | 34.7 | nt | nt | i | 64.0 | 28.5
Cc1cc(NS(=O)(=O)c2ccc(NC(=O)/C=C/c3ccccc3)cc2)no1 | i | i | i | i | i | i
Cc1c(CCC(=O)O)c(=O)oc2c(C)c3occ(-c4ccc(Cl)cc4)c3cc12 | i | nt | nt | i | i | i
